# Assay outcomes (PubChem BioAssay)
# MEP2-GFP yeast – yeast TOR pathway MEP2-GFP modulation; S. cerevisiae MEP2-GFP strain, flow cytometry GFP, 3 h; 100% = DMSO control level; GFP response vs DMSO, % at 10 µM; 330,000 tested, 0.51% active;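 active means GFP response versus DMSO above a set limit, roughly screen mean plus 3 SD, cut at about 180% in these data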;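 further: median GFP fluorescence of the barcode-gated MEP2-GFP cells per well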
# LAP4-GFP MLPCN – alters LAP4-GFP fluorescence in TOR pathway yeast screen. S. cerevisiae LAP4-GFP multiplex, flow cytometry GFP, 3 h; median GFP as percent of DMSO wells. 320,000 tested, 0.34% active. GFP response vs DMSO, % at 10 µM;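 active means GFP response vs DMSO above a set limit, about the screen mean plus 3 SD, cut at about 150% in these data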
# RPL19A-GFP yeast – alters RPL19A-GFP fluorescence in TOR pathway yeast screen | S. cerevisiae RPL19A-GFP strain, flow cytometry, 3 h; hits give low values | percent response vs DMSO, % at 10 µM | AID 2025 | 330,000 tested, 0.3% active;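 active means percent response vs DMSO below 50%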;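 further: median channel GFP fluorescence of the barcoded RPL19A-GFP strain; lower means less RPL19A-GFP as with rapamycin TOR inhibition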
# CIT2 TOR yeast – yeast TOR pathway CIT2-GFP modulation | S. cerevisiae CIT2-GFP strain, flow cytometry, 3 h; 100 means same as DMSO wells | GFP response vs DMSO, % at 10 µM | 320,000 tested, 0.065% active;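 active means GFP response relative to DMSO above a set limit, near the screen mean plus 3 SD, cut at about 150% in these data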;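 further: ratio of well median GFP fluorescence to mean of DMSO wells on the plate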
# AGP1 TOR yeast – modulators of TOR pathway AGP1-GFP in S. cerevisiae; S. cerevisiae AGP1-GFP multiplex flow cytometry, 3 h; GFP as percent of DMSO wells; 320,000 tested, 0.02% active; GFP response vs DMSO, % at 10 µM;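 active means GFP response relative to DMSO above a set limit, near screen average plus 3 SD, cut at about 150% in these data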;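 further: median GFP channel fluorescence of the gated AGP1 strain per well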
# JMJD2C inh – blocks human GASC-1 demethylase activity. AID 2099. inhibition, % at 2.35 µM. Q9H3R0. GST-JMJD2C(1-420) H3K9me3 demethylation, DELFIA europium. 330,000 tested, 0.069% active;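 active means more than half of a compound's replicate wells show inhibition beyond 50%, single wells judged on their own value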;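 further: signal counts dimethyl H3K9 product captured on neutravidin plate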
# Target sequence (Q9H3R0 1-420 limits assumed): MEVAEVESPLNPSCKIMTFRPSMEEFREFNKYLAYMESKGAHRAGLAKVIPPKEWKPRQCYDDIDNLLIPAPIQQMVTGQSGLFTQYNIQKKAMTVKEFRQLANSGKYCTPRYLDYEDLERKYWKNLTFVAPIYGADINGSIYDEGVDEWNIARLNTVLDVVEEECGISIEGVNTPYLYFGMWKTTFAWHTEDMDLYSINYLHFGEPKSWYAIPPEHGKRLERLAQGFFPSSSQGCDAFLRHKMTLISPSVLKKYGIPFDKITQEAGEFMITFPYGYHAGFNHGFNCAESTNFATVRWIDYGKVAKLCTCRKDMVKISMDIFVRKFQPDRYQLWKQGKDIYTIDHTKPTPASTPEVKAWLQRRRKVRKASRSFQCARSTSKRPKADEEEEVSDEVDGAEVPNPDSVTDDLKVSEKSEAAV
# LAP4-GFP pick2 – second confirmation of modulators of TOR reporter LAP4-GFP in yeast; shares compounds with LAP4-GFP MLPCN; S. cerevisiae LAP4-GFP strain, flow cytometry GFP, 3 h; GFP response vs DMSO, % at 10 µM; 590 tested, 20% active;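 active means GFP signal as percent of the solvent control above about 150%, meaning raised reporter expression, limit read from the data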
# MEP2-GFP pick2 – yeast MEP2-GFP modulation, second cherry pick. GFP response vs DMSO, % at 10 µM. 590 tested, 10% active. shares compounds with LAP4-GFP MLPCN. S. cerevisiae MEP2-GFP strain, flow cytometry GFP, 3 h;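 active means GFP signal above 150% of the solvent control wells, that is a rise of more than half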;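 further: median channel GFP fluorescence of all gated yeast cells per well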
# RPL19A GFP CP2 – second confirmation of modulators of TOR reporter RPL19A-GFP in yeast | 590 tested, 3% active | S. cerevisiae RPL19A-GFP strain, flow cytometry GFP, 3 h; hits give low values; 100% means same as DMSO wells | GFP response vs DMSO, % at 10 µM | shares compounds with LAP4-GFP MLPCN;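 active means under 65% GFP response relative to DMSO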;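 further: median GFP channel fluorescence per well over the all cells gate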
# CIT2 GFP CP2 – second confirmation of modulators of TOR reporter CIT2-GFP in yeast; GFP response vs DMSO, % at 10 µM; shares compounds with LAP4-GFP MLPCN; 590 tested, 8% active; S. cerevisiae CIT2-GFP strain, flow cytometry GFP, 3 h; DMSO control wells read 100%;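 active means GFP response vs DMSO above about 150%, limit read from the data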;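 further: median green fluorescence per well over all gated yeast cells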
# AGP1-GFP pick2 – second confirmation of modulators of TOR reporter AGP1-GFP in yeast | shares compounds with LAP4-GFP MLPCN | AID 2643 | S. cerevisiae AGP1-GFP strain, flow cytometry GFP, 3 h | 590 tested, under 10 active | percent response vs DMSO, % at 10 µM;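 active means over 150 percent of DMSO response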;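 further: median GFP channel fluorescence over all cells without mother daughter split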
# Yeast autofluor – counter-screen for compound autofluorescence in yeast s288c cells | shares compounds with LAP4-GFP MLPCN | S. cerevisiae s288c, 520 nm autofluorescence, flow cytometry, 3 h; hits give high values; zero means same as solvent-only cells | fluorescence change (kMESF span) at 33 µM | 610 tested, under 10 active | AID 2757;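 active means fluorescence span over the dose series, or activity score, above about 33, limit read from the data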
# Yeast autofl DR – yeast s288c autofluorescence artifact in dose response; fluorescence change (span) at 33 µM; shares compounds with LAP4-GFP MLPCN; 110 tested, under 10 active; S. cerevisiae s288c parental, compound autofluorescence, flow cytometry, 3 h;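 active means fluorescence change span, or the activity score built from it, above 25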
# TORC1 bypass gr – stops wildtype yeast growth while TORC1 bypass cells still grow; shares compounds with LAP4-GFP MLPCN; S. cerevisiae BY4741 spot growth rating, 48-72 h; hits give low values; growth rating (0-3) at 30 µM; 120 tested, under 10 active; AID 504456;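 active means growth rating at most 1 for wild type yeast while the TORC1 bypass strain still grows fully, rated 3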
# Numbers stand for hits; i = inactive; nt = no result shown. The list is not random: actives were taken first. Their share in the collection is about 0.97%.
SMILES,MEP2-GFP yeast,LAP4-GFP MLPCN,RPL19A-GFP yeast,CIT2 TOR yeast,AGP1 TOR yeast,JMJD2C inh,Yeast autofluor,others
CCN(CC)c1ccc2cc(-c3nc(-c4ccc(OC)cc4)cs3)c(=O)oc2c1,221,160,i,204,i,nt,i,
CN(C)c1ccc(C(=O)c2ccc(O)cc2O)cc1,i,206.4,i,i,i,i,nt,LAP4-GFP pick2=i;MEP2-GFP pick2=i;RPL19A GFP CP2=i;CIT2 GFP CP2=i;AGP1-GFP pick2=i
COc1ccc(C(=O)OCc2c(-c3ccccc3)ncc3ccccc23)cc1,i,151.2,i,i,i,i,nt,LAP4-GFP pick2=i;MEP2-GFP pick2=i;RPL19A GFP CP2=i;CIT2 GFP CP2=i;AGP1-GFP pick2=i
O=C1C2C3C=CC(C3)C2C(=O)N1/N=C/c1cc(Br)cc([N+](=O)[O-])c1O (centres undefined),i,180,i,i,i,i,nt,LAP4-GFP pick2=i;MEP2-GFP pick2=i;RPL19A GFP CP2=i;CIT2 GFP CP2=i;AGP1-GFP pick2=i
O=C(Nc1nnc(-c2ccc(F)cc2)o1)C1CCCN1S(=O)(=O)c1cccs1 (centres undefined),i,i,i,i,i,i,nt,
